Source: PubChem BioAssay AID1159580 (chemical genetic matrix, 2015)
Values joined by “and” are separate entries in the source; they are usually repeats but may differ in a detail not shown here. Equal entries are not always repeated. Among all 5,500 compounds or so, about 2,000 (36%) were called active. About 18% were inconclusive and are not listed. Rule as the data show it: active = normalized growth mostly below about 0.91 (no sharp cut-off); inconclusive = no clear call, values can overlap the other calls; inactive = mostly above about 0.92. Some of the results follow.

Test: chemical genetic growth profiling, strain panel (AID 1159580);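 also: tested at 20 µM; growth read once vehicle control cultures reached saturation at 30 °C; 1 = growth at the plate median or of vehicle wells; lower values mean less growth of the strain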
Details: S. cerevisiae deletion strains, growth OD

Measured: normalized growth

COc1ccc2c(c1)OC/C(=C/c1ccc(OC)c(OC)c1)C2=O
active: locus YAL026C, strain drs2, stronger effect = lower value 0.891 | locus YBR009C, strain hhf1, stronger effect = lower value 0.803 | locus YBR023C, strain chs3, stronger effect = lower value 0.882 | locus YBR231C, strain swc5, stronger effect = lower value 0.88 | locus YCL011C, strain gbp2, stronger effect = lower value 0.905 | locus YCL016C, strain dcc1, stronger effect = lower value 0.856 | locus YCL061C, strain MRC1, stronger effect = lower value 0.887 | locus YCL069W, strain vba3, stronger effect = lower value 0.873 | locus YDR137W, strain rgp1, stronger effect = lower value 0.682 | locus YDR162C, strain NBP2, stronger effect = lower value 0.833 | locus YDR318W, strain mcm21, stronger effect = lower value 0.894 | locus YDR335W, strain msn5, stronger effect = lower value 0.899 | locus YDR392W, strain spt3, stronger effect = lower value 0.212 | locus YDR502C, strain sam2, stronger effect = lower value 0.893 | locus YEL003W, strain gim4, stronger effect = lower value 0.893 | locus YEL061C, strain CIN8 (second series), stronger effect = lower value 0.863 | locus YEL061C, strain CIN8, stronger effect = lower value 0.911 | locus YER155C, strain BEM2 (second series), stronger effect = lower value 0.625 | locus YGL086W, strain mad1, stronger effect = lower value 0.9 | locus YGL240W, strain doc1, stronger effect = lower value 0.852 | locus YGL253W, strain hxk2, stronger effect = lower value 0.764 | locus YHR129C, strain ARP1, stronger effect = lower value 0.867 | locus YHR142W, strain chs7, stronger effect = lower value 0.668 | locus YIL066C, strain RNR3, stronger effect = lower value 0.832 | locus YJL095W, strain BCK1 (second series), stronger effect = lower value 0.864 | locus YJL164C, strain tpk1, stronger effect = lower value 0.852 | locus YJL166W, strain qcr8, stronger effect = lower value 0.756 | locus YKL160W, strain elf1, stronger effect = lower value 0.758 | locus YKR001C, strain vps1, stronger effect = lower value 0.861 | locus YLL001W, strain dnm1, stronger effect = lower value 0.845 | locus YLR027C, strain aat2, stronger effect = lower value 0.914 | locus YLR221C, strain rsa3, stronger effect = lower value 0.886 | locus YLR262C, strain YPT6 (second series), stronger effect = lower value 0.682 | locus YLR268W, strain sec22, stronger effect = lower value 0.852 | locus YLR320W, strain mms22, stronger effect = lower value 0.71 | locus YLR330W, strain CHS5, stronger effect = lower value 0.838 | locus YLR418C, strain cdc73, stronger effect = lower value 0.621 | locus YMR058W, strain fet3, stronger effect = lower value 0.87 | locus YMR205C, strain PFK2, stronger effect = lower value 0.68 | locus YNL071W, strain lat1, stronger effect = lower value 0.38 | locus YNL307C, strain MCK1, stronger effect = lower value 0.412 | locus YOR083W, strain WHI5, stronger effect = lower value 0.852 | locus YOR106W, strain vam3, stronger effect = lower value 0.842 | locus YOR184W, strain ser1, stronger effect = lower value 0.805 | locus YOR270C, strain vph1, stronger effect = lower value 0.686 | locus YOR290C, strain snf2, stronger effect = lower value 0.813 | locus YPL051W, strain arl3, stronger effect = lower value 0.852 | locus YPL078C, strain atp4, stronger effect = lower value 0.793 | locus YPL106C, strain sse1, stronger effect = lower value 0.841 | locus YPL240C, strain hsp82, stronger effect = lower value 0.87 | locus YPR163C, strain tif3, stronger effect = lower value 0.726
0.838 (active) and 0.944 (inactive): locus YHR030C, strain SLT2, stronger effect = lower value
inactive: locus YAL013W, strain DEP1, stronger effect = lower value 1.01 | locus YAL021C, strain ccr4, stronger effect = lower value 0.997 | locus YAL030W, strain snc1, stronger effect = lower value 0.986 | locus YBL061C, strain skt5, stronger effect = lower value 1 | locus YBR021W, strain FUR4, stronger effect = lower value 0.873 | locus YBR171W, strain sec66, stronger effect = lower value 0.978 | locus YBR229C, strain ROT2, stronger effect = lower value 0.981 | locus YBR279W, strain paf1, stronger effect = lower value 0.946 | locus YCL029C, strain bik1, stronger effect = lower value 0.943 | locus YCR088W, strain abp1, stronger effect = lower value 0.98 | locus YDL005C, strain med2, stronger effect = lower value 1.02 | locus YDL035C, strain GPR1, stronger effect = lower value 0.978 | locus YDL040C, strain nat1, stronger effect = lower value 0.974 | locus YDL074C, strain BRE1, stronger effect = lower value 0.928 | locus YDL101C, strain DUN1, stronger effect = lower value 0.95 | locus YDL185W, strain tfp1, stronger effect = lower value 0.987 | locus YDL192W, strain arf1, stronger effect = lower value 0.944 | locus YDR001C, strain nth1, stronger effect = lower value 0.983 | locus YDR069C, strain doa4, stronger effect = lower value 1.01 | locus YDR101C, strain arx1, stronger effect = lower value 0.963 | locus YDR159W, strain sac3, stronger effect = lower value 0.874 | locus YDR195W, strain ref2 1.1 | locus YDR297W, strain sur2, stronger effect = lower value 0.943 | locus YDR334W, strain swr1, stronger effect = lower value 0.974 | locus YDR388W, stronger effect = lower value 0.958 | locus YEL037C, strain rad23, stronger effect = lower value 0.984 | locus YER015W, strain faa2, stronger effect = lower value 0.936 | locus YER016W, strain bim1, stronger effect = lower value 1.03 | locus YER110C, stronger effect = lower value 0.945 | locus YER111C, strain swi4, stronger effect = lower value 1.01 | locus YER155C, strain BEM2, stronger effect = lower value 0.962 | locus YER167W, strain BCK2, stronger effect = lower value 0.947 | locus YFR010W, strain ubp6, stronger effect = lower value 0.986 | locus YGL078C, strain dbp3, stronger effect = lower value 0.976 | locus YGL167C, strain pmr1, stronger effect = lower value 1.06 | locus YGL173C, strain kem1, stronger effect = lower value 0.984 | locus YGL227W, strain vid30, stronger effect = lower value 0.986 | locus YGL248W, strain PDE1, stronger effect = lower value 0.916 | locus YGR135W, strain pre9, stronger effect = lower value 0.914 | locus YGR252W, strain gcn5, stronger effect = lower value 0.799 | locus YHR013C, strain ard1, stronger effect = lower value 0.862 | locus YHR027C, strain rpn1, stronger effect = lower value 0.979 | locus YHR079C, strain IRE1 (second series), stronger effect = lower value 0.979 | locus YHR079C, strain IRE1, stronger effect = lower value 0.952 | locus YHR094C, strain hxt1, stronger effect = lower value 0.969 | locus YHR200W, strain rpn10, stronger effect = lower value 0.969 | locus YIL073C, strain SPO22, stronger effect = lower value 0.833 | locus YIL125W, strain kgd1, stronger effect = lower value 0.973 | locus YIR030C, strain dcg1, stronger effect = lower value 0.978 | locus YJL092W, strain hpr5, stronger effect = lower value 0.97 | locus YJL115W, strain asf1, stronger effect = lower value 0.98 | locus YJL129C, strain trk1, stronger effect = lower value 0.929 | locus YJL134W, strain LCB3, stronger effect = lower value 0.996 | locus YJL154C, strain vps35, stronger effect = lower value 0.993 | locus YJL168C, strain set2, stronger effect = lower value 0.965 | locus YJL187C, strain SWE1 (second series), stronger effect = lower value 0.937 | locus YJL187C, strain SWE1, stronger effect = lower value 0.973 | locus YJR043C, strain POL32, stronger effect = lower value 0.915 | locus YJR066W, strain TOR1, stronger effect = lower value 0.903 | locus YJR075W, strain HOC1, stronger effect = lower value 0.955 | locus YKL009W, strain mrt4, stronger effect = lower value 0.973 | locus YKL068W, stronger effect = lower value 1.02 | locus YKL085W, strain MDH1 (second series), stronger effect = lower value 0.98 | locus YKL085W, strain MDH1, stronger effect = lower value 0.98 | locus YKL190W, strain CNB1, stronger effect = lower value 0.982 | locus YKR026C, strain gcn3, stronger effect = lower value 0.984 | locus YKR091W, strain srl3, stronger effect = lower value 0.979 | locus YLL026W, stronger effect = lower value 0.979 | locus YLL041C, strain sdh2, stronger effect = lower value 1.01 | locus YLR039C, strain RIC1, stronger effect = lower value 0.727 | locus YLR058C, strain SHM2, stronger effect = lower value 0.949 | locus YLR102C, strain apc9, stronger effect = lower value 0.974 | locus YLR113W, strain HOG1, stronger effect = lower value 0.933 | locus YLR258W, strain gsy2, stronger effect = lower value 0.915 | locus YLR262C, strain YPT6, stronger effect = lower value 0.805 | locus YLR342W, strain FKS1 (second series), stronger effect = lower value 0.809 | locus YLR342W, strain FKS1, stronger effect = lower value 0.92 | locus YLR357W, strain rsc2, stronger effect = lower value 0.985 | locus YLR370C, strain arc18, stronger effect = lower value 0.962 | locus YLR371W, strain rom2, stronger effect = lower value 0.951 | locus YLR384C, strain iki3, stronger effect = lower value 1 | locus YML016C, strain PPZ1, stronger effect = lower value 0.989 | locus YML032C, strain rad52, stronger effect = lower value 0.955 | locus YML120C, strain ndi1, stronger effect = lower value 0.979 | locus YML124C, strain tub3, stronger effect = lower value 0.982 | locus YMR078C, strain ctf18, stronger effect = lower value 0.981 | locus YMR125W, strain sto1, stronger effect = lower value 0.966 | locus YMR129W, stronger effect = lower value 0.996 | locus YMR223W, strain ubp8, stronger effect = lower value 0.941 | locus YMR231W, strain pep5, stronger effect = lower value 0.984 | locus YMR307W, strain GAS1, stronger effect = lower value 0.955 | locus YNL067W, strain RPL9B, stronger effect = lower value 0.931 | locus YNL128W, strain TEP1, stronger effect = lower value 0.96 | locus YNL183C, strain NPR1, stronger effect = lower value 0.9 | locus YNL209W, strain ssb2, stronger effect = lower value 0.967 | locus YNL233W, strain BNI4, stronger effect = lower value 0.873 | locus YNL248C, strain rpa49, stronger effect = lower value 0.935 | locus YNL250W, strain rad50, stronger effect = lower value 0.98 | locus YNL271C, strain bni1, stronger effect = lower value 0.971 | locus YNL298W, strain CLA4, stronger effect = lower value 0.93 | locus YNL322C, strain KRE1 (second series), stronger effect = lower value 0.98 | locus YNR049C, strain mso1, stronger effect = lower value 0.978 | locus YNR052C, strain pop2, stronger effect = lower value 0.964 | locus YOL006C, strain TOP1, stronger effect = lower value 0.724 | locus YOL012C, strain htz1 0.627 | locus YOL147C, strain pex11, stronger effect = lower value 0.956 | locus YOR001W, strain rrp6, stronger effect = lower value 0.955 | locus YOR061W, strain CKA2, stronger effect = lower value 0.979 | locus YOR069W, strain VPS5, stronger effect = lower value 1 | locus YOR070C, strain gyp1, stronger effect = lower value 0.929 | locus YOR080W, strain dia2, stronger effect = lower value 0.986 | locus YOR136W, strain idh2, stronger effect = lower value 0.967 | locus YOR144C, strain elg1, stronger effect = lower value 0.976 | locus YOR231W, strain MKK1, stronger effect = lower value 0.921 | locus YOR265W, strain rbl2, stronger effect = lower value 0.954 | locus YOR316C, strain cot1, stronger effect = lower value 0.967 | locus YPL241C, strain CIN2, stronger effect = lower value 0.994 | locus YPL256C, strain CLN2, stronger effect = lower value 0.972 | locus YPR119W, strain clb2, stronger effect = lower value 0.994 | locus YPR141C, strain kar3, stronger effect = lower value 0.996 | locus YPR167C, strain met16, stronger effect = lower value 0.952 | strain wtn01, stronger effect = lower value 0.936
0.733 (active) and 0.959 (inactive): locus YJL095W, strain BCK1, stronger effect = lower value
